Consider 34 molecules from PubChem BioAssay (NCI).

Structures are written as SMILES. The panel holds about 83,000 compounds, 20% with a hit somewhere; the sample as a whole holds those more often.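 Cells were grown in 96-well plates and exposed to the test compound at a single concentration for 48 hours; results are reported as percent growth, with values below 10 considered active.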 A number with no mark means an inactive call. Active and inactive are the calls of the source.

One assay concerns NCI-H23 lung. Nature of the assay: NCI-60 one-dose screen, 48 h (100 = growth as untreated, 0 = no growth, -100 = all killed). The conditions noted are these: 10 µM unless noted.
Turning to `C#Cc1ccccc1NC(=O)c1sc2nc3c(cc2c1N)CCCCC3`, the growth was 88%.
As to `O=C1[C@@H](OS(=O)(=O)CC(F)(F)F)[C@H](c2ccc(F)cn2)N1c1cc2c3ccccc3ccc2c2ccccc12`, the growth was 84.5%.
Same read-out and setting: the value for `CC(C)CSc1nc(Nc2ccccc2)c(C#N)c(-c2ccc(F)cc2)n1` was 38.7%.

In a further assay the test system is NCI-H226 lung. The assay is described as above. Particulars: 10 µM unless noted.
In the case of `Cc1cc2ccccc2c[n+]1CC(=O)c1ccc(-c2ccccc2)cc1`, the growth was 60.8%.
On the same count and under the same terms, next, `COC(=O)c1ccc2c(c1)n(Cc1ccc3ccccc3c1)c[n+]2Cc1ccc2ccccc2c1`: 61.3%.
Still for that read-out and setting: the value for `Cc1c(Cl)cccc1NC(=O)c1sc2nc3c(cc2c1N)CCCCC3` was 71.6%; that for `C=C1C(=O)O[C@H]2[C@H]1CC/C(COC(=O)c1cn(C)c3ccccc13)=C\CC[C@@]1(C)O[C@@H]21` was -36.5% (active).
Still for that read-out and setting: next, `Sc1cccc2cccnc12`: 55.7%; `O=C(CCl)N1CCCc2ccccc21`: 101%; `Cc1cccc(C)c1NC(=O)CN(CC(C)C)CC(O)COc1ccccc1` (centres undefined): 94.9%.
Regarding `OCCNc1nc(NCCO)nc(Nc2ccc(C3=NN(c4cc(Cl)cc(Cl)c4)C(c4ccc(Cl)cc4)C3)cc2)n1` (centres undefined), the growth is 109%.
Regarding `CC(C)(C)c1nn(-c2ccccc2)c2c1COCN2Cc1ccc(Cl)cc1`, the growth is 87.5%.
As for `NS(=O)(=O)c1ccc(N2Cc3cc(Cl)ccc3OC3=C2C(=O)N(CC2CCCCC2)C3=O)cc1`, the growth is -23.5% (active).
Still for that read-out and setting: the value for `C#C[C@@]1(O)[C@@H](CO)O[C@@H](n2cc(-c3ccco3)c3c(N)ncnc32)[C@@H]1O` was 70.7%; that for `NC(=O)CN1C(=O)c2ccccc2C1=O` was 101%.
The same measure, in the same setting: next, `CC1CCCN(CCCCCOc2ccc3oc4ccc(Cl)cc4c(=O)c3c2)C1` (centres undefined): 104%.
Take `O=c1[nH]c(-c2cccc(F)c2)cc2cc(F)ccc12`: the growth is 96.3%.
Still for that read-out and setting: next, `O=C(O)COc1ccc2c(=O)c3sc4c(=O)c5ccccc5c(=O)c4c3c(=O)c2c1`: 28.6%.
Same read-out and setting: the value for `CCOC(=O)/C=C1\SC(=Nc2ccc(C#N)cc2)N(CCN2C(=O)/C(=C/C(=O)OCC)SC2=Nc2ccc(C#N)cc2)C1=O` was 92.9%.
Still for that read-out and setting: next, `COC(=O)/C=C1\SC(=Nc2ccc(F)cc2)N(CCc2c[nH]c3ccccc23)C1=O`: 91.2%; `CCN1CCN(Cc2ccc(NC(=O)c3cccc(C#Cc4cccc5[nH]nc(N)c45)c3)cc2C(F)(F)F)CC1`: 16.6%; `CC[C@H](Nc1ncnc2nc[nH]c12)c1nc2cccc(CC(=O)c3ccc(C(=O)NO)cc3)c2c(=O)n1-c1ccccc1`: 84.9%.
As for `CC(=O)OCC1OC(OC2C(COC(C)=O)OC(OCCC[S-])C(OC(C)=O)C2OC(C)=O)C(OC(C)=O)C(OC(C)=O)C1OC(C)=O.[Au+].c1ccc(CN2[CH-]N(Cc3ccccc3)C(c3ccccc3)=C2c2ccccc2)cc1` (centres undefined), the growth was 25.3%.
`O=S(=O)(O)c1ccc(N=NSc2ccc3ccccc3c2)cc1`: the growth was 106%.
Consider `C[C@H]1[C@H](C)CC[C@]2(C(=O)OCCOCCOCC[P+](c3ccccc3)(c3ccccc3)c3ccccc3)CC[C@]3(C)C(=CC[C@@H]4[C@@]5(C)CC[C@H](OC(=O)C(Cl)Cl)C(C)(C)[C@@H]5CC[C@]43C)[C@H]12`, for which the growth is 15%.
For `O=c1c2ccccc2oc2ccc(OCCCCCN3CCCCCC3)cc12`, the growth is 91.4%.
On the same count and under the same terms, the value for `Nc1c(C(=O)Nc2ccccn2)sc2nc3c(cc12)C(=O)CCC3` was 74.7%; that for `COc1ccc(-n2cc(-c3ccc(Cl)c(Cl)c3)[nH]c2=O)cc1OC` was 97.5%; that for `Cc1ccc(C(=O)/C(=C/c2ccc([N+](=O)[O-])cc2)S(=O)Cc2ccccc2)cc1` (centres undefined) was 47.1%.
For the molecule `C=CCn1c(CN2CCN(c3cc4c(cc3F)c(=O)c(C(=O)O)cn4C3CC3)CC2)n[nH]c1=S`, the growth is 110%.
As to `CC(=O)c1ccc(NC(=O)CSc2nnc(-c3cc(-c4ccc(C)cc4)nc4ccccc34)o2)cc1`, the growth was 58.7%.
On the same count and under the same terms, the value for `Cn1cc(-c2ccc3c(c2)ncn3-c2ccc(CC(=O)Nc3cc(C(C)(C)C)on3)cc2)cn1` was 22.2%; that for `CN(C)[C@@H]1C(=O)C(C(N)=O)=C(O)[C@@]2(O)C(=O)C3=C(O)c4c(O)cc(CN5CCc6ccccc6C5)c(Cl)c4C[C@H]3C[C@@H]12` was -70.8% (active); that for `CC(=O)Oc1c2c(nc3c1c1ccccc1n3Cc1ccccc1)-c1ccccc1C2` was 85.9%.
